# Compound activity: PubChem, National Center for Advancing Translational Sciences (NCATS)
# TRPV1 ag = human TRPV1 agonism; Q8NER1; TRPV1-expressing cells, Fluo-8 calcium influx, agonist mode; activation, % at 8.33 µM; 0.19% of 320,000 active; AID 540275; in the data active means activation above about 80%; inconclusive means between about 30% and that limit; further: 0% is about no effect
#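 Cells expressing TRPV1 were dye-loaded with Fluo-8 and read kinetically: 10 s baseline, 3 min after compound (agonist portion), then 2 min after EC20 capsaicin (allosteric enhancer portion). Calcium-bound dye fluorescence at 480/520 nm.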
# TRPV1 potentiator = enhances activation of the human vanilloid receptor TRPV1. 0.02% of 320,000 active. TRPV1-expressing cells, Fluo-8 calcium influx, capsaicin EC20 potentiation. potentiation, % at 8.33 µM. Q8NER1; in the data active means potentiation above about 80%; inconclusive means between about 30% and that limit; further: 0% is about no effect
#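 Fluo-8 calcium influx in TRPV1-expressing cells, kinetic read (ex 480/em 520 nm). Compound added and read 3 min for agonist activity, followed by capsaicin at EC20 final and 2 min further read for enhancement.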
# AT treatment = potential ataxia-telangiectasia treatments restoring KAP-1 phosphorylation | F2112 A-T fibroblasts, KAP-1 phosphorylation AlphaLISA; neocarzinostatin DNA damage 30 min before lysis | Potency, µM (titrated, usually from 57.5 µM), for inactives: at the highest dose activation, usual class: activators | 0.19% of 320,000 active | AID 485349; active means well fitted activation curve with a large enough effect; inconclusive means small, poorly fitted or top-dose-only effect; inactive means no such curve, though single readings can be large or run the other way; further: potency means the concentration at half of the fitted maximal effect; % of control where 0% means no effect; nearly all actives have a fitted effect of over 45% in size
#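 hTERT-immortalized A-T patient fibroblasts (F2112), 500 cells/well in OPTI-MEM, 1% FBS, got compounds for 60 min, then NCS for 30 min at 37C. Lysates were then assayed for phospho-KAP-1 by AlphaLISA (anti-pKAP1 donor, anti-KAP1 acceptor beads), 6 hr at 25C.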
# TRPML1 agonist = human mucolipin-1 channel agonism. TRPML1-expressing cells, Ca2+ dye fluorescence, FDSS. Q9GZU1. activation, % (test concentration not listed). 0.12% of 410,000 active; in the data active means activation above about 50%; inconclusive means mostly about 30% to 49%; further: 0% is about no effect
# Target sequence (Q9GZU1 whole entry, looked up): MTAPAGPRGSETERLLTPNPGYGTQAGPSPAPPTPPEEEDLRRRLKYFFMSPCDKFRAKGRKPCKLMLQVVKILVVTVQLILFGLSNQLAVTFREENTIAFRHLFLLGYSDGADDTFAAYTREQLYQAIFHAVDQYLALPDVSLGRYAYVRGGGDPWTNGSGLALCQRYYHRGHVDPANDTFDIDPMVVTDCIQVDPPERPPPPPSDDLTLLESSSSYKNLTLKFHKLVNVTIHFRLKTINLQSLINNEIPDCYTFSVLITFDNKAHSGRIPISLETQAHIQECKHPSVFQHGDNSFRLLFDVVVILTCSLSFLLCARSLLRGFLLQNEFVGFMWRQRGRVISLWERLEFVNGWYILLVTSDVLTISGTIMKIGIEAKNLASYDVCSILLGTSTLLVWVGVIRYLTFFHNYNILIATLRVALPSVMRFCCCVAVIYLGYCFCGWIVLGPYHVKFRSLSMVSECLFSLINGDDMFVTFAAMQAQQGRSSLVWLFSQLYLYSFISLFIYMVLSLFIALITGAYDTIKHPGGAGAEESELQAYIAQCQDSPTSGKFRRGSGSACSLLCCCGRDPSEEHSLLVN
#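 Tet-induced TRPML1-DL cells, 1,500 per well, cultured overnight, were loaded with a no-wash Ca2+ dye for 45–90 min. Calcium fluorescence was recorded on the FDSS for 110 s after compound addition, before the EC80 agonist (4 uM 54-4) was added.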
# TRPML1 inh = blocks the human TRPML1 channel. TRPML1-inducible cells, Ca2+ dye fluorescence, FDSS; hits give low values; inhibition of EC80 agonist-evoked calcium signal. activity change, negative = inhibition, % (test concentration not listed). 0.02% of 390,000 active; in the data active means activity change below about -50%; inconclusive means between about -30% and that limit;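 further: stimulus is agonist 54-4 at its EC80 concentration; on the % scale 0 is the no-effect control and ±100 the full control effect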
#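 Tet-induced TRPML1-DL cells loaded with Ca8 no-wash calcium dye were read kinetically on FDSS. Compound addition was followed by EC80 agonist 54-4 (4 uM final); inhibition was read over 110 s.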
# Numbers without * were called inactive; ? = inconclusive; · = not tested or not shown. An excerpt weighted towards active compounds, which were near 0.41% of everything screened.
SMILES,TRPV1 ag,TRPV1 potentiator,AT treatment,TRPML1 agonist,TRPML1 inh
CC(=O)Nc1sc(/C(C#N)=C/c2ccc(Cl)c(Cl)c2)nc1-c1ccc(C)cc1,-5.6,7.4,15.8µM*,75.2*,?
CC(=O)Nc1ccc(N2C(=O)c3cccc4c(O)ccc(c34)C2=O)cc1,?,-12.2,4.5%,71.9*,-5.8
CCN(c1ccc(NC(=O)c2ccc(Cl)nc2)cc1)C(C)C,84.3*,-11.0,-1.8%,-0.3,13.7
CCC(CO)Oc1cc(NC(=O)c2cccc(OC)c2)c2ncn(C(C)C)c2c1 (centres undefined),·,·,-9.9%,0.3,0.4
O=C1c2cccc3c(N4CCCCC4)ccc(c23)C(=O)N1c1cccc(O)c1,?,6.8,9.6%,87.5*,-15.7
CCOc1ccc(N(CC(=O)Nc2ccccc2C)S(=O)(=O)c2c(C)[nH]c(=O)[nH]c2=O)cc1,-2.0,-0.4,1.1%,0.2,4.7
CCCCNC(=O)[C@@H]1CC=C[C@@H]2CCN(CCCC)C(=O)[C@@H]21,·,·,·,-0.7,·
Cn1c(SCC(=O)N2CCCC2)nc2ccccc21,1.1,1.4,-11.7%,-0.8,4.7
CC1CCN(C(=O)Nc2ccc3nc(-c4ccco4)c(-c4ccco4)nc3c2)CC1,·,·,·,0.1,·
CCn1cc(C(=O)NCCCN(C)c2ccccc2)c(=O)c2cc(S(=O)(=O)N(C)C)ccc21,?,4.0,1.4%,2.4,26.1
CN(C)c1ccc(/C=C/c2cnnc3ccccc23)cc1,·,·,·,16.0,·
COc1ccc(Nc2nc(C)nc3c2oc2ccccc23)cc1,98.2*,-13.6,0.0%,1.7,-2.6
O=C1c2ccccc2C(=O)N1c1ccc(Cl)cc1,3.2,-5.2,-1.3%,·,·
Cc1nc(Nc2ccc3c(c2)OCO3)c2oc3ccccc3c2n1,-1.9,0.5,3.0%,2.4,24.2
Cc1ccc(N2CCN(C(=O)N3CCCC3)CC2)cc1C,93.5*,-22.3,·,2.1,-16.6
Cc1ccc(CC(=O)NCCCc2ccccc2)cc1,80.3*,-18.6,·,0.1,-5.5
CC1(C)CSC(=NCc2ccccc2)N1C(=O)c1cccc([N+](=O)[O-])c1,12.0,-20.4,1.7%,94.5*,-6.4
O=C1[C@H](Cc2ccccc2)NC/C=C\C[C@@H](c2ccc(Cl)cc2)N1Cc1ccccc1,·,·,·,0.5,·
COc1cc(N(C)C)ccc1/C=C1\C=Cc2ccccc21,·,·,·,-0.3,·
CC(=O)c1cccc(NC(=S)NCCc2ccc(Cl)cc2)c1,85.2*,5.0,0.9%,-0.8,12.0
Cc1cc(Oc2ccccc2)nc(-c2ccccc2)n1,1.0,-16.5,17.8µM*,1.6,24.5
CCN(CCNC(=O)c1ccc(C#N)cc1)c1cccc(C)c1,91.0*,-5.4,0.2%,-0.5,3.9
CCN1C(=O)[C@H]2[C@@H](c3ccc(-c4cccc(Cl)c4)cc3)N[C@@](CC(C)C)(C(=O)OC)[C@H]2C1=O,·,·,-8.1%,1.3,-21.8
CS(=O)(=O)N1CCN(/[N+]([O-])=N/Oc2ccc([N+](=O)[O-])cc2[N+](=O)[O-])CC1 (tested in a mixture with another compound),·,·,·,1.7,-16.4
CCc1ccc(NC(=O)CN(C)S(=O)(=O)c2ccc3c(c2)c(=O)n(C)c(=O)n3C)cc1,·,·,·,-0.2,4.9
SMILES,TRPV1 ag,TRPV1 potentiator,AT treatment,TRPML1 agonist,TRPML1 inh
COc1ccc(Nc2nc(NCc3ccco3)nc(N3CCOCC3)n2)cc1,85.8*,-10.2,-8.5%,2.5,9.3
O=C(NCc1nc2ccccc2[nH]1)C1=C[C@@H](c2ccc(C(F)(F)F)cc2)C[C@@H](OCCCCO)O1,·,·,·,1.0,40.6
COc1ccc(Cl)cc1NC(=O)CN(C)C(=O)c1ccc(N2CCCCCC2)c([N+](=O)[O-])c1,0.5,2.5,3.0%,-0.5,-22.8
c1ccc(-c2cnn3c(-c4ccccc4)c(-c4ccccc4)nc3n2)cc1,?,-3.4,9.7%,79.0*,-25.3
COc1cc2nc(/C=C/c3ccc(N(C)C)cc3)sc2cc1SC,?,-2.9,4.2%,119.6*,-11.7
CC1CCN(C(=O)CCCOc2ccc(Cl)cc2)CC1,80.4*,-10.5,0.7%,-0.7,6.9
COc1cc2nc(Cl)nc(NC3CCN(Cc4ccccc4)CC3)c2cc1OC,·,·,·,-0.2,·
CCCn1nc(NC(=O)c2ccco2)c2cc3cc(C)ccc3nc21,?,-14.8,22.4µM*,5.4,-18.8
COc1ccc(-n2cnc3cc(NCc4ccccn4)ccc32)cc1,11.1,-14.6,0.4%,1.5,21.4
Cc1nc(C(F)(F)F)ccc1C(=O)Nc1ccc(C(F)(F)F)cn1,82.2*,-20.9,5.1%,-0.2,-0.5
CCC(=O)c1cc(F)c(N2CCN(C(=O)Cc3ccccc3)CC2)cc1C,90.6*,-8.3,-17.4%,-0.3,5.7
COC(=O)c1ccccc1-c1c2ccc(=N)cc-2oc2cc(N)ccc12,122.7*,-4.6,?,99.1*,-23.2
O=C(Nc1ccc(N2CCOCC2)cc1)c1ccc(Cl)nc1,1.1,-0.5,2.3%,-0.5,44.7
COc1ccccc1OC(C)C(=O)Nc1nc(-c2ccc(S(=O)(=O)N3CCOCC3)cc2)cs1 (centres undefined),7.7,9.1,-0.4%,0.1,2.0
CC(C)CN(C)c1ccc(/C=C2\C=Cc3ccccc32)cc1,·,·,·,-0.7,·
Cc1ncoc1C(=O)Nc1ccc(Oc2ccccc2)cc1,83.6*,-22.8,0.9%,0.4,-1.9
CC(C)(C)n1ncc2c(=O)n(Cc3cccc(Oc4ccccc4)c3)cnc21,·,·,·,1.2,2.6
COc1ccc(C2c3ccc(O)cc3Oc3ncn(CCCO)c(=N)c32)cc1 (centres undefined),2.5,-2.0,25.1µM*,0.3,-4.0
CCc1nc(Nc2ccccc2)c2oc3ccccc3c2n1,84.2*,-6.7,1.1%,2.9,36.7
COc1cc2c(NC3CCN(C)CC3)nc(N3CCN(C)CC3)nc2cc1OCCCN(C)C,·,·,·,-0.6,·
Cn1c(Sc2nc3ccccc3n2C)nc2ccccc21,·,·,20µM*,-0.4,-11.7
Cn1c(=O)c2[nH]c(N=NN3CCCCC3)nc2n(C)c1=O,·,·,·,-0.6,7.3
CN(CC(=O)Nc1ccc(Cl)cc1)Cc1cc(=O)n2ccsc2n1,5.3,-7.5,-0.5%,4.2,4.8
COc1cc(NC(C)=O)c2ncccc2c1[N+](=O)[O-],-5.3,4.3,-3.6%,0.4,35.8
Cn1nc(C(C)(C)C)c(NC(=O)c2cccs2)c1C(C)(C)C,-0.6,28.5,1.0%,77.9*,-17.5
SMILES,TRPV1 ag,TRPV1 potentiator,AT treatment,TRPML1 agonist,TRPML1 inh
Cc1ccc(CCNC(=O)C2CC(c3cccc(F)c3)=NO2)cc1 (centres undefined),-4.5,-14.5,14.1µM*,-0.8,-9.7
COc1ccccc1-n1cnc2cc(NCc3ccccn3)ccc21,-0.5,?,4.6%,-0.4,-50.5*
COc1ccccc1NC(=S)N1CC(C)(C)C1=O,24.2,-22.0,5.62µM*,0.6,6.9
Nc1ncnc2c1nc(Sc1ccc(Cl)cc1)n2[C@H]1OC2COP(=O)(O)O[C@H]2[C@@H]1O (some centres undefined),·,·,·,-0.3,·
Cn1c(N)c(-c2ccccc2)c2ccc([N+](=O)[O-])cc2c1=O,-1.6,-5.8,7.9%,83.3*,-2.6
COc1ccc(/C=N/Nc2nc(=O)[nH]nc2C)cc1OC,-0.8,-22.6,7.08µM*,-0.8,-6.3
COc1cc(CNC(=O)CCCC/C=C\C(C)C)ccc1O,80.4*,-1.7,·,·,·
